We go through 25 compounds from PubChem BioAssay (EPA / NIEHS).

What is called AC50 is the concentration giving half of the maximal activity seen.

A structure can be active in one record and inactive in another. Calls of active or inactive are those of the source. Rule for the calls: active = hit-call score of the fitted dose curve at least 0.9, where 1 is the maximum; inactive = score below 0.9.

The nature of assay [1]: ATG_GLI_CIS: Attagene CIS-FACTORIAL HepG2 Assay for human Zinc Finger Protein GLI1 (AID 2282945). As to conditions: HepG2, Attagene cis-factorial reporter mRNA, GLI element; actives raise or lower the signal. In short, it runs like this: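 HepG2 cells transiently transfected with cis-promoter multiplexed reporter units report endogenous transcription factor activity. After 24 h chemical exposure, reporter mRNA was quantified by RT-PCR, 6-FAM labelling, HpaI digestion and capillary electrophoresis, with bidirectional fitting against DMSO.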

The target in assay [2] is Bile acid receptor (Homo sapiens) (UniProt Q96RI1). Briefly: ATG_IR1_CIS: Attagene CIS-FACTORIAL HepG2 Assay for human Nuclear Receptor Subfamily 1 Group H Member 4 (NR1H4), IR1 submotif (AID 2282946). As to conditions: IR1 reporter transcription, actives raise or lower the signal. In short, it runs like this:
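Readout: reporter transcript levels by RT-PCR with fluorescent capillary electrophoresis, from HepG2 cells transiently transfected with multiplexed cis-regulated reporters and dosed 24 h. Gain- or loss-of-signal fitted versus DMSO negative control.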

The nature of assay [3]: ATG_GRE_CIS: Attagene CIS-FACTORIAL HepG2 Assay for human Glucocorticoid Response Elements (GRE) (AID 2282947). The following applies: HepG2 GRE cis-reporter, Attagene multiplex mRNA; actives raise or lower the signal. In short, it runs like this:
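Cells (HepG2) bearing transfected cis-promoter reporter transcription units were treated with chemical for 24 hours. Reporter mRNA was measured via RT-PCR with capillary electrophoresis, and activity was fitted in both directions relative to DMSO.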

Assay [4] is described as follows: ATG_ISRE_CIS: Attagene CIS-FACTORIAL HepG2 Assay for human Interferon Regulatory Factor 1 (IRF1) binding to an Interferon-Stimulated Response Element (ISRE) (AID 2282948). The following applies: HepG2 ISRE cis-reporter (Attagene), mRNA transcription readout; actives raise or lower the signal. In short, it runs like this:
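Read-out: fluorescent RT-PCR products resolved by capillary electrophoresis, reporting endogenous transcription factor activity via ISRE-driven reporter mRNA in transfected HepG2 cells dosed for 24 h; gain or loss fitted relative to DMSO.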

Assay [5] in a line: ATG_M_32_CIS: Attagene CIS-FACTORIAL HepG2 Assay for M32 Transcription Factor (Internal Marker) (AID 2282949).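 Note: background control marker of the multiplexed CIS panel rather than a real target.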 As to conditions: HepG2 Attagene cis-factorial M32 reporter, mRNA; actives raise or lower the signal. In short, it runs like this: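 HepG2 transfectants (cis-regulated reporter transcription units) dosed 24 h. Reporter mRNA by RT-PCR plus CE, analysed as gain or loss relative to DMSO.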

Assay [6] can be described thus: ATG_M_06_CIS: Attagene CIS-FACTORIAL HepG2 Assay for M06 Transcription Factor (Internal Marker) (AID 2282950). The following applies: HepG2 Attagene CIS-FACTORIAL M06 internal marker reporter; actives raise or lower the signal. In short, it runs like this: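 Cells (HepG2, transiently carrying cis-driven reporter units) receive chemical for 24 h before RNA isolation. Reporter cDNA is PCR-amplified, FAM-labelled by primer extension, HpaI-digested and sized on a capillary analyser.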

Assay [7] concerns the target Hypoxia-inducible factor 1-alpha (Homo sapiens) (UniProt Q16665). As to the kind of experiment: ATG_HIF1a_CIS: Attagene CIS-FACTORIAL HepG2 Assay for human Hypoxia Inducible Factor 1 (HIF1A) (AID 2282951). The following applies: HepG2 Attagene cis-factorial HIF1a reporter transcription; actives raise or lower the signal. In short, it runs like this:
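After 24 h chemical exposure of reporter-transfected HepG2 cells, reporter cDNA was PCR-amplified, labelled by 6-FAM primer extension (2 min 95 C, 20 s 68 C, 10 min 72 C), HpaI-cut (2 h, 37 C) and analysed by CE.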

For assay [8], the target named is Hepatocyte nuclear factor 6 (Homo sapiens) (UniProt Q9UBC0). As to the kind of experiment: ATG_HNF6_CIS: Attagene CIS-FACTORIAL HepG2 Assay for human Hepatocyte Nuclear Factor 6 (HNF6) (AID 2282952). The following applies: HepG2 Attagene cis-factorial HNF6 reporter transcription; actives raise or lower the signal. In short, it runs like this: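 First, HepG2 cells were transfected with the multiplexed cis reporter library and dosed with chemical for 24 h. Next, RNA was reverse-transcribed, PCR-amplified and fluorescently labelled. Finally, HpaI-digested fragments were read by capillary electrophoresis.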
Chain of Hepatocyte nuclear factor 6 (Homo sapiens) (Q9UBC0 whole entry, looked up, the tested form may be a part): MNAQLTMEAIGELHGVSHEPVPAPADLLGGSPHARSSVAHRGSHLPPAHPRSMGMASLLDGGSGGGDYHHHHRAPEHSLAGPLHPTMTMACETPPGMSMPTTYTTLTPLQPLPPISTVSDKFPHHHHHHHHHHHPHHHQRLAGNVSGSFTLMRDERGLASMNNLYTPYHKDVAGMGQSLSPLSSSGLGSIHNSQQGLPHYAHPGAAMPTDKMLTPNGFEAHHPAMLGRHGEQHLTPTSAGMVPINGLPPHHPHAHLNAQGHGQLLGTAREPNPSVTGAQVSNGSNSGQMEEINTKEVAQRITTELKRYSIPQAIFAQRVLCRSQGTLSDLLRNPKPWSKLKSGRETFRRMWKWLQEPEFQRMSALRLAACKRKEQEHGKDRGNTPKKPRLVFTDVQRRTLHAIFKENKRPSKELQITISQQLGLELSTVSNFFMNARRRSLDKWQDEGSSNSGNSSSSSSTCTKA

Assay [9] in a line: ATG_MRE_CIS: Attagene CIS-FACTORIAL HepG2 Assay for human Metal Responsive Element (MRE) (AID 2282954). The following applies: HepG2 MRE cis-reporter transcription, Attagene multiplex; actives raise or lower the signal. In short, it runs like this:
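Cells were transfected with cis-promoter reporter transcription units, then dosed for 24 h. RNA was reverse-transcribed, amplified, fluorescently labelled and resolved by capillary electrophoresis, and activity was fitted in both directions relative to DMSO.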

Assay [10] has as its target Heat shock factor protein 1 (Homo sapiens) (UniProt Q00613). As to the kind of experiment: ATG_HSE_CIS: Attagene CIS-FACTORIAL HepG2 Assay for human Heat Shock Transcription Factor 1 (HSE) (AID 2282953). As to conditions: HepG2 HSE cis-reporter, Attagene RNA transcription; actives raise or lower the signal. In short, it runs like this:
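Liver-derived HepG2 cells carry transiently introduced multiple reporter units governed by cis promoters. Reporter RNA measured 24 h post-dose through reverse transcription, PCR amplification, fluorescent labelling and capillary electrophoresis, normalised to DMSO.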

Chain of Bile acid receptor (Homo sapiens) (Q96RI1 whole entry, looked up): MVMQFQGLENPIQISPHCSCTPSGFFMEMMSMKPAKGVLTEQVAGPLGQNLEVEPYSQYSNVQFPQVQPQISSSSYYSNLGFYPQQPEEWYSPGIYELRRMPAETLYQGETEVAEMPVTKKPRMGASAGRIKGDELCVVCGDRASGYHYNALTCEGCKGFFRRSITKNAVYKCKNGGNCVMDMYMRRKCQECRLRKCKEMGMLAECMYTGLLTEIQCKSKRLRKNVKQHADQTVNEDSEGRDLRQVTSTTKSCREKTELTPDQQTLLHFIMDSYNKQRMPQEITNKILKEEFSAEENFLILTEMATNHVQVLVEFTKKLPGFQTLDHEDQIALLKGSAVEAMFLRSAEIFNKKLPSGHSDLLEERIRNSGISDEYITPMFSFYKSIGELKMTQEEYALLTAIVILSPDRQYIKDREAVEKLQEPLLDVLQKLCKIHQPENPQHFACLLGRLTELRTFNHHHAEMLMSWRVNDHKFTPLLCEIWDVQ
Chain of Heat shock factor protein 1 (Homo sapiens) (Q00613 whole entry, looked up): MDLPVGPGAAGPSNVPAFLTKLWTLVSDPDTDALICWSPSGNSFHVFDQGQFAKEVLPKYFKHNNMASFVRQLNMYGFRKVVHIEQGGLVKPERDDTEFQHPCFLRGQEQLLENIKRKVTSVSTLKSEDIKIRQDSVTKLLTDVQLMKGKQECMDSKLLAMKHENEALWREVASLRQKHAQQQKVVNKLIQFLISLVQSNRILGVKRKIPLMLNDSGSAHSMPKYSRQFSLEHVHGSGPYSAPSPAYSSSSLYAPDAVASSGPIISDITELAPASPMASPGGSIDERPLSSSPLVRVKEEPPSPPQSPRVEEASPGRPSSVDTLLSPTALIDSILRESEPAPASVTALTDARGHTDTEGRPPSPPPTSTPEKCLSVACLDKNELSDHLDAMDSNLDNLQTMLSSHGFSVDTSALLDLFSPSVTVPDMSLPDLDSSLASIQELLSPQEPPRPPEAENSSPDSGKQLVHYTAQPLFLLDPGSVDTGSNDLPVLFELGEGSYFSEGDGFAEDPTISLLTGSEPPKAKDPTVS
Chain of Hypoxia-inducible factor 1-alpha (Homo sapiens) (Q16665 whole entry, looked up): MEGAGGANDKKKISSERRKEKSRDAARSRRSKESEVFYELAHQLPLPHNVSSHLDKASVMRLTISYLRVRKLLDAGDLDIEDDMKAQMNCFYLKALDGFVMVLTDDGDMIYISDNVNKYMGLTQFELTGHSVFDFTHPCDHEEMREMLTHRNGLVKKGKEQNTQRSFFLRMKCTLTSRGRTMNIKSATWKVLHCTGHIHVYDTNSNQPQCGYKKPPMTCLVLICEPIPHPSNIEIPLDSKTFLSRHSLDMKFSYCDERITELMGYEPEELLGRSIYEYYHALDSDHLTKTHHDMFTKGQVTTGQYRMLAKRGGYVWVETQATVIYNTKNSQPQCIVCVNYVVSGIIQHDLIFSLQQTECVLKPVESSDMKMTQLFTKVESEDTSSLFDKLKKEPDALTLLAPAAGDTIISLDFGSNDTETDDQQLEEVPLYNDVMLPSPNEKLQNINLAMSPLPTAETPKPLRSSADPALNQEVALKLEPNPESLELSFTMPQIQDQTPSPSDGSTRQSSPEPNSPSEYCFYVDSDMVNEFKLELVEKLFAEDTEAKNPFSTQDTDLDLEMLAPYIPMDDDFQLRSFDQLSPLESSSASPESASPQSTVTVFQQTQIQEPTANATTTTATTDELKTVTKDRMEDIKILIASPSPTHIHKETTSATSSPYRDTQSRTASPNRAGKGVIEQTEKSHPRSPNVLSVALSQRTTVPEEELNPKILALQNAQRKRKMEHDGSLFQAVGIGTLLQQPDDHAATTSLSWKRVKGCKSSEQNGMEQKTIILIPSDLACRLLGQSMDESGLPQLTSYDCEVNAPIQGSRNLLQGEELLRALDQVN

Consider `O=C(OCCOCCOCCOC(=O)c1ccccc1)c1ccccc1`, for which the compound was classed as inactive in assay [1], in [2], in [3], in [4], in assay [5] and in assay [6]. Also, the compound was called inactive in assay [7], in [8] and in assay [9].
For `OCCCC(F)(F)C(F)(F)C(F)(F)F`, the result in assay [1], in assay [2], in [3], in assay [4], in assay [5] and in [6] was inactive. Besides, the outcome in [7], in assay [8] and in assay [9] was inactive.
As to `c1ccc(-c2ccccc2-c2ccccc2)cc1`, the outcome in [1], in [3], in assay [5], in assay [6], in [7] and in assay [8] was inactive. The AC50 in assay [4] was 100 µM (active).
As for `OCC(F)(F)C(F)(F)C(F)(F)C(F)(F)C(F)(F)C(F)(F)F`, the outcome in [1], in [2], in assay [3], in assay [4], in [5] and in assay [6] was inactive. Moreover, the result in assay [7], in assay [8], in assay [10] and in [9] was inactive.
As for `CCC(=O)OCCc1ccccc1`, the compound was called inactive in assay [1], in assay [2], in assay [3], in assay [4], in assay [5] and in [6]. In addition, the compound was called inactive in [7], in assay [8], in assay [10] and in [9].
With `OCC(F)(F)C(F)(F)C(F)(F)C(F)(F)C(F)(F)C(F)F`, the outcome in [1], in assay [2], in assay [3], in assay [4], in [5] and in assay [6] was inactive. For the same compound, the compound was classed as inactive in [7], in assay [8] and in assay [9].
On to `O=S(=O)(O)C(F)(F)C(F)(F)C(F)(F)C(F)(F)C(F)(F)C(F)(F)C(F)(F)F`, for which the compound was called inactive in assay [1], in assay [3], in [4], in [5], in assay [6] and in assay [7]. The call in assay [8], in [10] and in [9] was inactive. Further, the AC50 in assay [5] was 149 µM (active); in assay [8], 157 µM (active).
Take `C=CC(=O)OCC(F)(F)C(F)(F)C(F)(F)C(F)(F)C(F)(F)C(F)(F)C(F)(F)F`: the result in [1], in assay [2], in assay [3], in [4], in assay [5] and in assay [6] was inactive. Further, the result in [7], in assay [8], in assay [10] and in [9] was inactive.
As for `FC(F)(F)C(F)(F)C(F)(F)C(F)(F)C(F)(F)C(F)(F)CC1CO1` (stereo not given), the outcome in [1], in assay [2], in [3], in [4], in assay [5] and in [6] was inactive. For the same compound, the compound was classed as inactive in assay [7], in [8], in assay [10] and in assay [9].
For `Cc1ccc(S(=O)(=O)NCl)cc1`, the compound was classed as inactive in assay [1], in [3], in assay [4], in assay [5], in [6] and in assay [7]. The compound was called inactive in [8].
For `C=C(C)C(=O)OCC(F)(F)C(F)(F)C(F)(F)C(F)(F)C(F)(F)C(F)(F)C(F)(F)F`, the call in [1], in assay [2], in assay [3], in assay [4], in assay [5] and in assay [6] was inactive. Further, the outcome in assay [7], in assay [8] and in assay [9] was inactive.
Turning to `CCCCCCCCCCCCCCCC[N+](C)(C)Cc1ccccc1`, the call in assay [1], in [3], in [5], in [6], in assay [7] and in assay [8] was inactive. Moreover, in assay [9], the outcome was inactive. The concentration at half-maximal activity (AC50) in [2] is 10.2 µM (active); in assay [4] it was 47.6 µM (active); in assay [10] it was 24.5 µM (active).
In the case of `CNC(=S)NC`, the outcome in assay [1], in assay [2], in [3], in assay [4], in [5] and in [6] was inactive. The outcome in [7], in assay [8] and in [9] was inactive.
`CS(C)(=O)=O`: the result in assay [1], in assay [2], in assay [3], in [4], in assay [5] and in assay [6] was inactive. Besides, the compound was called inactive in assay [7], in assay [8] and in [9].
For the compound `O=C(O)C(F)(F)C(F)(F)C(F)(F)C(F)(F)C(F)(F)C(F)(F)C(F)(F)C(F)(F)C(F)(F)C(F)(F)C(F)(F)C(F)(F)F`, the call in [1], in assay [3], in assay [4], in [5], in [6] and in assay [7] was inactive. The call in assay [8] and in assay [10] was inactive.
Take `O=C(O)C(F)(OC(F)(F)C(F)(OC(F)(F)C(F)(OC(F)(F)C(F)(F)C(F)(F)F)C(F)(F)F)C(F)(F)F)C(F)(F)F` (stereo not given): the compound was called inactive in assay [1], in [3], in [4], in assay [5], in assay [6] and in assay [7]. Besides, the call in assay [8] and in assay [10] was inactive.
Regarding `FC(F)(Br)C(F)(F)C(F)(F)C(F)(F)C(F)(F)C(F)(F)Br`, the outcome in assay [1], in [3], in assay [4], in [5], in assay [6] and in assay [7] was inactive. In addition, the compound was classed as inactive in assay [8] and in [10].
Turning to `CCc1c(Br)c(Br)c(Br)c(Br)c1Br`, the compound was classed as inactive in assay [1], in [2], in assay [3], in [4], in assay [5] and in assay [6]. In addition, the call in [7], in [8] and in assay [9] was inactive.
`CN(C)Cc1ccccc1O`: the compound was classed as inactive in assay [1], in assay [3], in [4], in assay [5], in [6] and in assay [7]. Further, the call in assay [8] and in assay [10] was inactive.
Consider `[Co]`, for which the compound was called inactive in assay [1], in assay [3], in assay [4], in assay [5], in assay [6] and in assay [7]. For the same compound, the compound was classed as inactive in assay [8].
On to `O=C(O)C(F)(F)C(F)(F)C(F)F`, for which the result in [1], in assay [3], in [4], in assay [5], in [6] and in [7] was inactive. Besides, the result in assay [8] and in assay [9] was inactive.
Regarding `O=C(O)C(F)(F)C(F)(F)C(F)(F)C(F)(F)F`, the compound was classed as inactive in assay [1], in [3], in assay [4], in [5], in assay [6] and in assay [7]. Besides, the result in [8], in assay [10] and in assay [9] was inactive.
`CCCCCCOC(=O)c1ccccc1O`: the compound was classed as inactive in assay [1], in [3], in [4], in [5], in assay [6] and in assay [7]. The compound was classed as inactive in assay [8], in assay [10] and in [9].
Turning to `CC(C)=CCCC(C)CCOC(=O)C(C)C` (stereo not given), the compound was classed as inactive in [1], in [3], in [4], in [5], in assay [6] and in assay [7]. The result in assay [8] and in assay [9] was inactive.
With `CC(Cc1ccc(O)c(O)c1)C(C)Cc1ccc(O)c(O)c1` (stereo not given), the outcome in assay [1], in assay [3], in [4], in [5], in assay [6] and in assay [8] was inactive. The AC50 in [7] is 8.95 µM (active); in assay [10], 57.7 µM (active); in assay [9], 22.3 µM (active).
